Assay [1] addresses ATP-dependent 6-phosphofructokinase (Trypanosoma brucei brucei) (UniProt O15648). Nature of the assay: qHTS Assay to Find Inhibitors of T. brucei phosphofructokinase: hit validation (AID 492961).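 Further: luminescence reports ADP formed as PFK phosphorylates fructose-6-phosphate with ATP; on the % scale 0 is the no-effect control and ±100 the full control effect.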 Particulars: T. brucei PFK, ADP-Glo luminescence; series mostly up to 51.4 µM. The gist of the method:
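Compounds titrated; %activity normalized to 0x and 1x enzyme controls, curve-fitted. Readout: ADP-Glo luminescence after 45 min room-temperature reaction of 1.25 nM PFK, 0.1 mM ATP, 0.5 mM F6P, pH 8.0.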

Assay [2] addresses Luciferin 4-monooxygenase (Photinus pyralis) (UniProt P08659). As to the kind of experiment: Biochemical firefly luciferase enzyme assay for NPC (AID 624030).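 Further: purified P. pyralis luciferase at 10 nM with luciferin and ATP substrate; 0% = DMSO and -100% = full luciferase inhibition by PTC124 control; nearly all actives have a fitted effect of over 70% in size.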 Particulars: purified P. pyralis luciferase, luminescence, 5 min; series mostly up to 58.6 µM. In outline: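 Purified P. pyralis luciferase at 10 nM in 50 mM Tris Acetate (final), luminescence read within 5 minutes of enzyme addition to compounds. Activity normalised to PTC124 versus DMSO; concentration-response curves classed by r2, magnitude and activity.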

Assay [3] is described as follows: qHTS profiling for inhibitors of Plasmodium falciparum proliferation (AID 504749). Further: potency means the concentration at half of the fitted maximal effect.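 On activity, negative = inhibition: 0% = DMSO vehicle and full inhibition = artemisinin control.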 On all read-outs here: nearly all actives have a fitted effect of over 60% in size. The following applies: P. falciparum in erythrocytes, SYBR Green DNA, 72 h; for activity, negative = inhibition: at 28.7 µM (top of the series). In outline:
(§1)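 Each compound contacts P. falciparum-infected red blood cells for 72 h at 37 C; lysis buffer (Tris, EDTA, saponin, Triton X, SYBR Green I) is added and fluorescence measured next morning; values normalized to controls.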

For another assay, the system named is CP185. The description is as above. Particulars: P. falciparum in erythrocytes, SYBR Green DNA, 72 h; series mostly up to 28.7 µM. In outline:
as §1

The next assay deals with CP192. Described as above. The following applies: P. falciparum in erythrocytes, SYBR Green DNA, 72 h; series mostly up to 28.7 µM. In outline: as §1
A further assay deals with CP211. Described as above. The following applies: P. falciparum in erythrocytes, SYBR Green DNA, 72 h; series mostly up to 28.7 µM. The gist of the method:
as §1

Another assay relates to CP238. Described as above. Particulars: P. falciparum in erythrocytes, SYBR Green DNA, 72 h; series mostly up to 28.7 µM. The gist of the method: as §1
A further assay deals with CP252. The description is as above. The following applies: P. falciparum in erythrocytes, SYBR Green DNA, 72 h; series mostly up to 28.7 µM. The gist of the method: as §1
A further assay concerns CP262. The assay is described as above. Particulars: P. falciparum in erythrocytes, SYBR Green DNA, 72 h; series mostly up to 28.7 µM. In outline:
as §1

The subject of the next assay is CP265. The description is as above. The following applies: P. falciparum in erythrocytes, SYBR Green DNA, 72 h; series mostly up to 28.7 µM. In outline: as §1
For a further assay, the system named is CP269. The description is as above. The following applies: P. falciparum in erythrocytes, SYBR Green DNA, 72 h; series mostly up to 28.7 µM. The gist of the method: as §1
For a further assay, the system named is CP286. The assay is described as above. Particulars: P. falciparum in erythrocytes, SYBR Green DNA, 72 h; series mostly up to 28.7 µM. The gist of the method: as §1
The next assay concerns CP315. The assay is described as above. Particulars: P. falciparum in erythrocytes, SYBR Green DNA, 72 h; series mostly up to 28.7 µM. The gist of the method:
as §1

The subject of the next assay is CP329. The assay is described as above. Particulars: P. falciparum in erythrocytes, SYBR Green DNA, 72 h; series mostly up to 28.7 µM. In outline: as §1
Another assay concerns DFO2036. Described as above. Particulars: P. falciparum in erythrocytes, SYBR Green DNA, 72 h; series mostly up to 28.7 µM. The gist of the method: as §1
The next assay has as its system Dd2. Described as above. The following applies: P. falciparum in erythrocytes, SYBR Green DNA, 72 h; series mostly up to 28.7 µM. The gist of the method: as §1
For another assay, the system named is ECU. The assay is described as above. Particulars: P. falciparum in erythrocytes, SYBR Green DNA, 72 h; series mostly up to 28.7 µM. In outline:
as §1

The test system of a further assay is FAB9. Described as above. Particulars: P. falciparum in erythrocytes, SYBR Green DNA, 72 h; series mostly up to 28.7 µM. In outline: as §1
The subject of the next assay is JCK. The assay is described as above. Particulars: P. falciparum in erythrocytes, SYBR Green DNA, 72 h; series mostly up to 28.7 µM. In outline:
as §1

The test system of the next assay is N140. The description is as above. The following applies: P. falciparum in erythrocytes, SYBR Green DNA, 72 h; series mostly up to 28.7 µM. The gist of the method:
as §1

Results filed as inconclusive are left out. Calls of active or inactive are those of the source. The call rests on the fitted dose curve; in most records, active means well fitted curve in the direction sought with a large enough effect; inconclusive means small, poorly fitted or top-dose-only effect, or another doubt; inactive means no such curve, though single readings can be large; an effect the other way counts as inactive or inconclusive.

ATP-dependent 6-phosphofructokinase (Trypanosoma brucei brucei), sequence (O15648 whole entry, looked up): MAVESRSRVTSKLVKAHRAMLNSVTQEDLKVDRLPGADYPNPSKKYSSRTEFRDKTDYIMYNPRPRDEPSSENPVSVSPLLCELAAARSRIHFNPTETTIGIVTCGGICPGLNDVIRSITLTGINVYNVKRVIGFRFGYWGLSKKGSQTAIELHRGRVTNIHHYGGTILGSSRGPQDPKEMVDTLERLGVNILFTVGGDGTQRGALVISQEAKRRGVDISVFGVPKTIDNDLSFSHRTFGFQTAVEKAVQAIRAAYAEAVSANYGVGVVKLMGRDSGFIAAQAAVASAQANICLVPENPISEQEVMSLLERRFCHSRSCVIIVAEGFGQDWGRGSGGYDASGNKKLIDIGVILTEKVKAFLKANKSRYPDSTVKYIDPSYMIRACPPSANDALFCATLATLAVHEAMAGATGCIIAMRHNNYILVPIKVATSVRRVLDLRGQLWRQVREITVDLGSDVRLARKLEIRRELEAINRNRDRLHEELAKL
Luciferin 4-monooxygenase (Photinus pyralis), sequence (P08659 whole entry, looked up): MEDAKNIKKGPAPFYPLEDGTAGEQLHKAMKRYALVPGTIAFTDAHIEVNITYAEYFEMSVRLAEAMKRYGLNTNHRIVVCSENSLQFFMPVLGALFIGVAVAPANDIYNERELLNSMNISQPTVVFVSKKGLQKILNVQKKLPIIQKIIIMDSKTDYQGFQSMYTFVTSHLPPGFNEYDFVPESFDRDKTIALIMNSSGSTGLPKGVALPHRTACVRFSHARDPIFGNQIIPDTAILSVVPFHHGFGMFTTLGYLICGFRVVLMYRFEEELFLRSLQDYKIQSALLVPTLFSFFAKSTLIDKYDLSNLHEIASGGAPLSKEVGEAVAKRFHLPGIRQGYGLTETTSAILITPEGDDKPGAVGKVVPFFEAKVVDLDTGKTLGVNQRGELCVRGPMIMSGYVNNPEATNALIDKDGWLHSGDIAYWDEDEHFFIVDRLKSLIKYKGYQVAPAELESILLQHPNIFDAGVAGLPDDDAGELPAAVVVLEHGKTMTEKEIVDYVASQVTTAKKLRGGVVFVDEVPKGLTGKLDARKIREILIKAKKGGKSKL

On to `C[n+]1c2cc(N)ccc2cc2ccc(N)cc21`, for which the Potency result in [1] and in assay [2] was “inactive” throughout. Besides, the Potency in assay [3] (parasite line A) was 398 nM (active); in assay [3] (parasite line B), 1000 nM (active); with CP185, 631 nM (active); with CP192, 1200 nM (active); in the assay on CP211, 953 nM (active); with CP238, 708 nM (active). In addition, the Potency was 794 nM (active) with CP252; 1350 nM (active) in the assay on CP262; 1260 nM (active) with CP265; 953 nM (active) with CP269; 178 nM (active) in the assay with CP286; 2130 nM (active) in the assay on CP315. Further, the Potency with CP329 was 1070 nM (active); in the assay on DFO2036, 355 nM (active); in the assay with Dd2 it was 355 nM (active); in the assay with ECU, 1260 nM (active); in the assay on FAB9, 199 nM (active); in the assay on JCK, 794 nM (active). The Potency in the assay on N140 is 631 nM (active).
Regarding `CC1(Cn2ccnn2)[C@H](C(=O)O)N2C(=O)C[C@H]2S1(=O)=O` (some centres undefined), the Potency result (in assay [1]; in assay [2]; in the assay on CP185; with CP192; with CP211; with CP238) was “inactive” each time. For the same molecule, the Potency result in the assay with CP252, in the assay on CP262, in the assay with CP265, in the assay with CP269, with CP286 and with CP315 was “inactive” in each case. Further, the Potency entry in the assay with CP329, in the assay with DFO2036, with Dd2, with ECU, in the assay with FAB9 and in the assay with JCK was “inactive” throughout. The Potency entry with N140 was “inactive”. Also, the activity, negative = inhibition in [3] (parasite line A) was 4.59% (inactive); in [3] (parasite line B), 0.438% (inactive).
As for `Cc1ccc(/C=C2/C(=O)C3(C)CCC2C3(C)C)cc1` (centres undefined), the Potency result (in assay [1]; in assay [2]; in the assay on CP185; with CP192; in the assay with CP211; with CP238) was “inactive” each time. Besides, the Potency result with CP252, in the assay on CP262, in the assay with CP265, with CP269, in the assay with CP286 and in the assay with CP315 was “inactive” each time. Also, the Potency entry with CP329, with DFO2036, with Dd2, with ECU, in the assay on FAB9 and in the assay with JCK was “inactive” each time. For the same molecule, in the assay on N140, the Potency result was “inactive”. For the same molecule, the activity, negative = inhibition in [3] (parasite line A) is 14.8% (inactive); in assay [3] (parasite line B), 12% (inactive).
As for `Cc1ccccc1N1C(=O)c2cc(N)ccc2N/C1=C\F`, the Potency entry (in assay [1]; in assay [2]; with CP185; with CP192; in the assay on CP211; in the assay on CP238) was “inactive” throughout. In addition, the Potency entry in the assay on CP252, with CP262, in the assay on CP265, with CP269, in the assay on CP286 and in the assay on CP315 was “inactive” throughout. For the same molecule, the Potency entry in the assay with CP329, with DFO2036, with Dd2, with ECU, in the assay on FAB9 and in the assay on JCK was “inactive” in each case. Further, the Potency result with N140 was “inactive”. Further, the results for the activity, negative = inhibition in [3] (parasite line A) and in assay [3] (parasite line B) were -6.61% (inactive) and -18.2% (inactive), respectively.
Consider `NC(=O)c1ncn(C2OC(CO)C(O)C2O)c1N` (centres undefined), for which the Potency result (in assay [1]; in assay [2]; in the assay with CP185; in the assay with CP192; in the assay with CP211; with CP238) was “inactive” throughout. Also, the Potency entry with CP252, in the assay with CP262, in the assay on CP265, in the assay with CP269, with CP286 and in the assay on CP315 was “inactive” each time. The Potency entry in the assay with CP329, with DFO2036, in the assay on Dd2, in the assay on ECU, with FAB9 and in the assay with JCK was “inactive” in each case. Further, the Potency result in the assay with N140 was “inactive”. Moreover, the activity, negative = inhibition in assay [3] (parasite line A) was 3.47% (inactive); in assay [3] (parasite line B), 6.51% (inactive).
Consider `CCCC(=O)O[C@]1(C(=O)COC(C)=O)CC[C@H]2C3C[C@H](F)C4=CC(=O)C=CC4(C)[C@@]3(F)[C@@H](O)CC21C` (some centres undefined), for which the Potency result (in assay [1]; in [2]; with CP185; with CP192; with CP211; in the assay on CP238) was “inactive” throughout. Besides, the Potency result in the assay with CP252, with CP262, in the assay with CP265, with CP269, in the assay on CP286 and with CP315 was “inactive” each time. The Potency entry in the assay on CP329, in the assay on DFO2036, with Dd2, with ECU, with FAB9 and in the assay on JCK was “inactive” each time. In addition, in the assay with N140, the Potency result is “inactive”. Moreover, the activity, negative = inhibition in [3] (parasite line A) was -8.4% (inactive); in [3] (parasite line B), -24.8% (inactive).
`O=C(OC[C@@H]1O[C@@](O)(COC(=O)c2cccnc2)[C@H](OC(=O)c2cccnc2)[C@H]1OC(=O)c1cccnc1)c1cccnc1`: the Potency entry (in [1]; in assay [2]; in the assay with CP185; in the assay with CP192; in the assay on CP211; in the assay with CP238) was “inactive” in each case. For the same molecule, the Potency result with CP252, in the assay with CP262, in the assay with CP265, in the assay on CP269, in the assay on CP286 and in the assay on CP315 was “inactive” throughout. Besides, the Potency result in the assay with CP329, in the assay on DFO2036, in the assay on Dd2, in the assay on ECU, in the assay on FAB9 and in the assay with JCK was “inactive” throughout. The Potency result with N140 was “inactive”. For the same molecule, the activity, negative = inhibition is 18.2% (inactive) in assay [3] (parasite line A) and -0.864% (inactive) in assay [3] (parasite line B).
For the molecule `CCN(CC)CC(=O)Nc1c(C)cc(C)cc1C`, the Potency result (in [1]; in assay [2]; with CP185; in the assay with CP192; in the assay on CP211; in the assay on CP238) was “inactive” throughout. In addition, the Potency result in the assay with CP252, in the assay with CP262, with CP265, with CP269, in the assay with CP286 and in the assay on CP315 was “inactive” throughout. Further, the Potency result in the assay on CP329, with DFO2036, with Dd2, in the assay with ECU, with FAB9 and in the assay with JCK was “inactive” throughout. For the same molecule, the Potency entry with N140 is “inactive”. In addition, the activity, negative = inhibition in [3] (parasite line A) is 2.56% (inactive); in assay [3] (parasite line B) it was 6.57% (inactive).
On to `OCC(CO)NC1C[C@](O)(CO)[C@@H](O)[C@H](O)[C@H]1O` (some centres undefined), for which the Potency result (in assay [1]; in assay [2]; with CP185; with CP192; with CP211; with CP238) was “inactive” in each case. Moreover, the Potency result in the assay with CP252, in the assay with CP262, in the assay with CP265, in the assay with CP269, with CP286 and in the assay on CP315 was “inactive” throughout. Also, the Potency result in the assay with CP329, in the assay on DFO2036, in the assay with Dd2, in the assay with ECU, with FAB9 and in the assay on JCK was “inactive” in each case. In addition, the Potency result with N140 is “inactive”. In addition, the activity, negative = inhibition in assay [3] (parasite line A) was 8.78% (inactive); in assay [3] (parasite line B), 9.25% (inactive).
